The text below walks through data of PubChem BioAssay (NCATS).

Molecules are shown by their SMILES. Records with an inconclusive call do not appear. Entries that show only a call come without a potency. The source made the active and inactive calls. Calls follow the shape of the dose curve; as a rule, active = well fitted inhibition curve with a large enough effect; inconclusive = small, poorly fitted or top-dose-only effect; inactive = flat fitted curve, though single readings scatter.
Potency is read from the fitted curve at half-maximal effect.

In this assay the test system is MCC-26. The assay is described as follows: qHTS assay to identify novel small-molecules to repurpose for Merkel cell carcinoma treatment (AID 1296009). Also: nearly all actives have a fitted effect of over 60% in size. The following applies: MCC and control cell lines, CellTiter-Glo viability, 72 h; series mostly up to 46 µM. The text has this:
MCC is a rare and aggressive neuroendocrine skin cancer with limited treatment options. Approximately 80% of MCCs have the Merkel cell polyomavirus (MCPyV) DNA integrated into the host genome (virus-positive: VP-MCC) and viral oncogenes drive oncogenesis. The remaining MCCs are virus-negative (VN-MCC) and are caused by UV mutagenesis. To identify novel treatments for VP-MCC and/or VN-MCC we screened three VP-MCC cell lines (WAGA, MKL-1, MKL-2), three VN-MCC cell lines (MCC-13, MCC-26, UISO), and four immortalized, non-transformed control cell lines (HaCaT, HEK293T, CRL7250, NIH-3T3) against ~2,400 compounds in the NCGC Pharmaceutical Collection (NPC) and ~1,900 compounds in the Mechanism Interrogation PlatE (MiPE). Using cell viability as a readout (CellTiter-Glo assay) we found both overlapping and distinct drugs that can be repurposed for the treatment of VP-MCC and VN-MCC.
A high-throughput screen was conducted in 1536-well white flat bottom plates (Corning) on a Kalypsys robotic system. Cell lines WAGA, MKL-1, MKL-2, MCC-13, MCC-26, UISO, HaCaT, HEK293T, CRL7250, and NIH-3T3 were screened against 2 small molecule annotated drug libraries NPC and MIPE in dose response (8 and 11 pt. respectively) measuring cell viability after 72 hours of incubation. […] A 1,536 pintool (Kalypsys) was used to transfer 23 nL of compound in DMSO to the 1,536-well assay plates. After 72 hr incubation at 37 degree celsius, 2.5 uL of CellTiter-Glo (Promega) was dispensed into each well using a BiorapTR. Plates were incubated at room temperature for 10 min, transferred to a ViewLux (PerkinElmer) and the luminescence was recorded using an exposure time of 2 seconds. Relative luminescence units (RLUs) were normalized to in-plate controls (no cells as a positive (cytotoxicity) control, DMSO as negative control) and the normalized data was processed using NCATS in-house software.
A general note: Quantitative high-throughput screening tests each substance at several concentrations.
Consider `CC[C@]1(O)C[C@@H]2CN(CCc3c([nH]c4ccccc34)[C@@](C(=O)OC)(c3cc4c(cc3OC)N(C=O)[C@@H]3C45CCN4CC=C[C@](CC)([C@H]45)[C@@H](OC(C)=O)[C@]3(O)C(=O)OC)C2)C1` (stereo not given in full), for which the Potency result is “inactive”.

Consider `COc1ccc(-c2coc3cc(O)cc(O)c3c2=O)cc1`, for which the Potency result was “inactive”. The same measure for `Cc1cccc(Nc2nc(-c3ccncc3)cs2)c1`: “inactive”; for `Nc1ncnc2c1nc(Cl)n2[C@@H]1O[C@H](CO)[C@@H](O)[C@@H]1O`: “inactive”; for `O=C(Nc1ccccc1-c1cn2c(CN3CCNCC3)csc2n1)c1cnc2ccccc2n1`: 33200 nM (active). The same measure for `CC=CCC(C)C(O)C1C(=O)NC(CC)C(=O)N(C)CC(=O)N(C)C(CC(C)C)C(=O)NC(C(C)C)C(=O)N(C)C(CC(C)C)C(=O)NC(C)C(=O)NC(C)C(=O)N(C)C(CC(C)C)C(=O)N(C)C(CC(C)C)C(=O)N(C)C(C(C)C)C(=O)N1C` (stereo not given): “inactive”; for `COC[C@@H](c1ccc(C(F)(F)F)cc1)N1CCN(C2(C)CCN(C(=O)c3c(C)ncnc3C)CC2)C[C@H]1C`: “inactive”. The same measure for `O=c1cc(N2CCOCC2)oc2c(-c3cccc4c3sc3ccccc34)cccc12`: “inactive”; for `CCOC(=O)O[C@]1(C(=O)OCCl)CC[C@@H]2[C@H]3CCC4=CC(=O)C=C[C@]4(C)[C@@H]3[C@@H](O)C[C@@]21C`: “inactive”. On to `CCN(CC)CCOC(=O)c1ccc(N)cc1`, for which the Potency entry is “inactive”. The result for `CC(C)(Cc1ccc2ccccc2c1)NC[C@@H](O)COc1cccc(Cl)c1C#N` reads “inactive”; that for `CCS(=O)(=O)N1CC(CC#N)(n2cc(-c3ncnc4[nH]ccc34)cn2)C1`, “inactive”; that for `CON=C(C(=O)N[C@@H]1C(=O)N2C(C(=O)OCOC(=O)C(C)(C)C)=C(C=Cc3scnc3C)CS[C@H]12)c1csc(N)n1`, “inactive”.

With `COc1cc(NC(=O)c2ccc(-c3ccc(Cl)cc3)o2)cc(OC)c1`, the Potency result was “inactive”. The same measure for `CC1(C)Cc2c(sc(NC(=S)NC(=O)c3ccccc3)c2C(=O)O)CO1`: “inactive”; for `CC1(C)CCC(CN2CCN(c3ccc(C(=O)NS(=O)(=O)c4ccc(NCC5CCOCC5)c([N+](=O)[O-])c4)c(Oc4cnc5[nH]ccc5c4)c3)CC2)=C(c2ccc(Cl)cc2)C1`: “inactive”. Regarding `CC1(C)CCC2=C(O1)c1ccccc1C(=O)C2=O`, the Potency entry is “inactive”. The same measure for `COc1ccc2c3c1OC1C[C@@H](O)C=C[C@@]31CCN(C)C2` (stereo not given in full): “inactive”; for `CC(C)(C)COc1ccc(-n2cc(C(=O)O)cn2)cc1C#N`: “inactive”.

Consider `CCCCCNC(=O)N1CCC(CN(Cc2ccc(Cl)cc2)Cc2ccc([N+](=O)[O-])s2)C1` (stereo not given), for which the Potency result is “inactive”. With `O=C1NCC2(CCN(CCc3ccccc3)CC2)O1`, the Potency entry is “inactive”. The same measure for `N#CC1(c2ccc(NC(=O)c3cccnc3NCc3ccncc3)cc2)CCCC1`: “inactive”. The same measure for `O=c1cc(-c2cccc3c2Sc2ccccc2S3)oc(N2CCOCC2)c1`: “inactive”; for `O=C(NCCN1CCOCC1)c1ccc(Cl)cc1`: “inactive”; for `CC(C)=CC[C@@H](O)C1=CC(=O)c2c(O)ccc(O)c2C1=O`: “inactive”.

For `COc1cccc(-c2cc(=O)c3ccccc3o2)c1N`, the Potency entry was “inactive”. Consider `CC1CCC(C(=O)N(c2cc(C#CC(C)(C)C)sc2C(=O)O)C2CCC(O)CC2)CC1` (stereo not given), for which the Potency entry is “inactive”.

For `CC(C(=O)O)c1ccc(-c2ccccc2)c(F)c1` (stereo not given), the Potency result is “inactive”. `CC(C)(C)c1ccc(C(O)CCCN2CCC(C(O)(c3ccccc3)c3ccccc3)CC2)cc1` (stereo not given): the Potency result was “inactive”.

With `NC(N)=Nc1nc(CSCC/C(N)=N/S(N)(=O)=O)cs1`, the Potency entry is “inactive”. With `O=C1NC(=O)C(=Cc2ccc(-c3ccc(F)cc3)o2)S1`, the Potency result is “inactive”. Take `O=C1C[C@@H](c2ccc(O)cc2)Oc2cc(O)cc(O)c21`: the Potency result was “inactive”. As to `O=c1cc(-c2ccccc2)oc2cc(O)cc(O)c12`, the Potency result was “inactive”. The same measure for `Cc1ccc([C@@H]2O[C@H](CO)[C@@H](O)[C@H](O)[C@@H]2O)cc1Cc1ccc(-c2ccc(F)cc2)s1`: “inactive”. The same measure for `O=c1c(-c2ccc(O)cc2)coc2cc(OC3O[C@H](CO)[C@H](O)[C@H](O)[C@H]3O)cc(O)c12` (stereo not given in full): “inactive”; for `COc1ccc(-c2nc(N3CCOCC3)c3sc(CN(C)c4ncc(C(=O)NO)cn4)cc3n2)cn1`: 52.6 nM (active); for `CC(=O)O[C@]1(C(C)=O)CC[C@H]2[C@@H]3C=C(Cl)C4=CC(=O)[C@@H]5C[C@@H]5[C@]4(C)[C@H]3CC[C@@]21C`: “inactive”.

As to `CCOc1ccc(Nc2nc(-c3c(C)nc4ccccn34)cs2)cc1`, the Potency was 52.6 nM (active). The same measure for `C[C@@H](O)[C@H]1C(=O)N2C(C(=O)O)=C(S[C@@H]3CN[C@H](C(=O)N(C)C)C3)[C@H](C)[C@H]12`: “inactive”; for `Cc1c(O)cccc1C(=O)N[C@@H](CSc1ccccc1)[C@H](O)CN1C[C@H]2CCCC[C@@H]2C[C@@H]1C(=O)NC(C)(C)C`: “inactive”.
